Source: PubChem BioAssay
A number with no mark means an inactive call. For some of these results: Entries with a potency or affinity are not part of this list. Activity calls are given as the source filed them. Unless noted, how the calls were made is not given here.

How the values were obtained:
[1] = antimalarial activity against Dd2 strain (AID 2302;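 active means growth inhibition above 50% at the single 2 µM test dose, taken to imply half-maximal potency below 2 µM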;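 further: 0% = DMSO untreated growth and 100% = chloroquine plus artemisinin killed control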); details: P. falciparum Dd2 in RBCs, LDH growth readout, 72 h; at 2 µM; stronger effect = higher value
[2] = human hepatoma cell viability loss – ATP luminescence, cytotoxicity control for P. falciparum antimalarial project, primary screen (AID 2303;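 active means inhibition above 50%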;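 further: 0% = DMSO wells and 100% = digitonin-killed cells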); details: HepG2 viability, 24-48 h, at 10 µM, stronger effect = higher value
[3] = biological target: L-lactate dehydrogenase (Plasmodium falciparum (isolate CDC / Honduras)) (UniProt Q27743); test: PfLDH activity inhibition – cell lysate, 3D7 strain, counter-screen for P. falciparum growth inhibition project (AID 2304);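 further: 0% = vehicle and 100% = reference inhibitor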; details: P. falciparum 3D7 crude extract, LDH APAD/NBT absorbance; at 2 µM; stronger effect = higher value
L-lactate dehydrogenase (Plasmodium falciparum (isolate CDC / Honduras)), sequence (Q27743 whole entry, looked up): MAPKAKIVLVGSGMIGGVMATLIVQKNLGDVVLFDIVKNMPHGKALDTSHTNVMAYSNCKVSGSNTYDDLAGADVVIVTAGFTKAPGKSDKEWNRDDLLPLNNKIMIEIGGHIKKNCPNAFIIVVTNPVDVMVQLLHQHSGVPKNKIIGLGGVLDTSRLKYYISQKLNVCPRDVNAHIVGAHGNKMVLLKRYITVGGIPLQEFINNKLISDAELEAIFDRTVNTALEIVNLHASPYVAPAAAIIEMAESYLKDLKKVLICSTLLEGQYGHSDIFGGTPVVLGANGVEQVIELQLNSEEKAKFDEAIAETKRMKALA

[4] = inhibition of 3D7 malaria parasite growth – strain 3D7 (AID 2306);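 further: 0% = DMSO wells and 100% = chloroquine plus artemisinin control wells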; details: P. falciparum 3D7 erythrocytic growth, LDH absorbance, 72 h; at 2 µM; stronger effect = higher value
[5] = biological target: Calcium-dependent protein kinase 1 (Plasmodium falciparum (isolate 3D7)) (UniProt P62344); test: PfCDPK1 kinase inhibitors, biochemical, TCAMS library (AID 1159585; cut-off not given, nearly all actives have IC50 up to about 0.98 µM;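 further: inhibitors leave more ATP so luminescence rises with inhibition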); details: recombinant PfCDPK1, Kinase-Glo ATP depletion luminescence
Calcium-dependent protein kinase 1 (Plasmodium falciparum (isolate 3D7)), sequence (P62344 whole entry, looked up): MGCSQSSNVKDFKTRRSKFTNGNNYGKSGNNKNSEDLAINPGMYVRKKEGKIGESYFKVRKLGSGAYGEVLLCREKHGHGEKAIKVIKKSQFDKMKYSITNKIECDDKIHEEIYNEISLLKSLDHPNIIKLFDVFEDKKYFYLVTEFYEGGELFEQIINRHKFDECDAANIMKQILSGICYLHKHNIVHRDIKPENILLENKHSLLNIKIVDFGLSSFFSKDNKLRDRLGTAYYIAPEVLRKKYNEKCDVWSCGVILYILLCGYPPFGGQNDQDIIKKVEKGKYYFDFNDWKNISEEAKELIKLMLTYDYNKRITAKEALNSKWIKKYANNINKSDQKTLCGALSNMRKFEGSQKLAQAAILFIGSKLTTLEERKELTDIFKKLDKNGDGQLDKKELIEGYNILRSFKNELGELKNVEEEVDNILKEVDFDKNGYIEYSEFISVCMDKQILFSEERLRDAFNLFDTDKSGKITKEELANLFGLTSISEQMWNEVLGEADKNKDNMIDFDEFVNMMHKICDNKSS

[6] = biological target: Plasmodium falciparum protein kinase 6 (PK6, PF3D7_1337100) (UniProt Q8IDW1); test: PfPK6 kinase inhibitors, biochemical, TCAMS library (AID 1159586); details: recombinant PfPK6, Kinase-Glo ATP depletion luminescence
Plasmodium falciparum protein kinase 6 (PK6, PF3D7_1337100), sequence (Q8IDW1 1-305): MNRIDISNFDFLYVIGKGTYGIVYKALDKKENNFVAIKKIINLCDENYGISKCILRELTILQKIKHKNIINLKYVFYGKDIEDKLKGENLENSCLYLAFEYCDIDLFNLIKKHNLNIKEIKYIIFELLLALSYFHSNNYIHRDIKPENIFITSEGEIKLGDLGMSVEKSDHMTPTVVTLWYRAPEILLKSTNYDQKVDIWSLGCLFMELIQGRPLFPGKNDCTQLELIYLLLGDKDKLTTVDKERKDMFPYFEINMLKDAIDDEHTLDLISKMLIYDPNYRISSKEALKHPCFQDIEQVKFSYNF

[7] = biological target: Protein kinase 7 (PK7), Plasmodium falciparum 3D7 (PF3D7_0213400) (UniProt Q7YTF7); test: inhibition of Plasmodium PK7 catalytic activity – biochemical, TCAMS antimalarial set, Kinase-Glo luminescence (AID 1159587); details: recombinant PfPK7, Kinase-Glo ATP depletion luminescence
Protein kinase 7 (PK7), Plasmodium falciparum 3D7 (PF3D7_0213400), sequence (Q7YTF7 1-343): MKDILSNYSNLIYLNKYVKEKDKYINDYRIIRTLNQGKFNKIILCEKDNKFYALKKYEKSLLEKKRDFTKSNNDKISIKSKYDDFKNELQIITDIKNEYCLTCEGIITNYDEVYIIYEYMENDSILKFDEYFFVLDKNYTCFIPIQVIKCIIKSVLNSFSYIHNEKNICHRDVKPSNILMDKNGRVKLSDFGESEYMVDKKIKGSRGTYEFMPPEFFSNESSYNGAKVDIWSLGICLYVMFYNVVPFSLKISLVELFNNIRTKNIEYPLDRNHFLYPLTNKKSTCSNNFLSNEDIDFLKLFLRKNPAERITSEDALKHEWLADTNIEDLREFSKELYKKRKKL

[8] = biological target: Calcium-dependent protein kinase 4 (Plasmodium falciparum (isolate 3D7)) (UniProt Q8IBS5); test: PfCDPK4 kinase inhibitors, biochemical, TCAMS library (AID 1159588; cut-off not given, nearly all actives have IC50 up to about 0.91 µM); details: recombinant PfCDPK4, Kinase-Glo ATP depletion luminescence
Calcium-dependent protein kinase 4 (Plasmodium falciparum (isolate 3D7)), sequence (Q8IBS5 whole entry, looked up): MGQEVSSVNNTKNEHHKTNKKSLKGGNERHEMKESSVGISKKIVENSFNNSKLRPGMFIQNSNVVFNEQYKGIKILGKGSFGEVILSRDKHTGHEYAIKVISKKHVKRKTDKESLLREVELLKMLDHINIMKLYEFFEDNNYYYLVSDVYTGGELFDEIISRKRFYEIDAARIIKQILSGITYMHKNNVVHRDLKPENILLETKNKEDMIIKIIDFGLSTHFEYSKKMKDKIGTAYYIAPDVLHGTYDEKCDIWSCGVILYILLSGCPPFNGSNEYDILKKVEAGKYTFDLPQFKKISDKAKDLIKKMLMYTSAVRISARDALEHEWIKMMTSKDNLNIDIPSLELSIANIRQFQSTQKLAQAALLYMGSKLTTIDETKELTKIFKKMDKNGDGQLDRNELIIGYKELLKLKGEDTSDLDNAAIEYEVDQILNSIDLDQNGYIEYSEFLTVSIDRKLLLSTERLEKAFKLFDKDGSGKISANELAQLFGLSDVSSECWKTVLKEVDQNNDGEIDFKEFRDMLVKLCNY

SMILES | growth inhibition [1] | inhibition [2] | inhibition [3] [%] | growth inhibition [4] | outcome [5] | outcome [6] | outcome [7] | outcome [8]
Cc1noc(C)c1-c1cccc(CNCc2cccc(-c3ccc(-c4nc5ccc(C(F)(F)F)cc5[nH]4)s3)c2)c1 | 95% (active) | 23% | 0 | 100% (active) | inactive | inactive | inactive | inactive
CC1(C)N=C(N)N=C(N)N1OCCCOc1cccc(Cl)c1 | 95% (active) | 65% (active) | -4 | 95% (active) | inactive | inactive | inactive | inactive
COc1ccc2nccc(NN=Cc3ccccc3[N+](=O)[O-])c2c1 | 100% (active) | 67% (active) | -2 | 100% (active) | inactive | inactive | inactive | inactive
Cc1cccc2[nH]c(-c3ccc(-c4cccc(NC(=O)c5cnn6cccnc56)c4)cc3)nc12 | 29% | 100% (active) | -4 | 91% (active) | inactive | inactive | inactive | inactive
CC(C)Nc1cc(C(=O)N[C@@H](Cc2ccccc2)[C@H](O)CNCc2cccc(C(F)(F)F)c2)c(F)c(N2CCCCS2(=O)=O)c1 | 78% (active) | -5% | -2 | 93% (active) | inactive | inactive | inactive | inactive
CCOc1ccc(-c2nonc2NC(=O)c2ccc(Cl)cc2)cc1OCC | 47% | 28% | -2 | 94% (active) | inactive | inactive | inactive | inactive
CC1CCCN(Cc2c(O)ccc3c(=O)c(-c4nc5ccccc5s4)c(N)oc23)C1 (stereo not drawn) | 99% (active) | 20% | -2 | 100% (active) | inactive | inactive | inactive | inactive
CC1CCC2(CC1)N=C(N)N=C(N)N2OCCCCCCCCO (stereo not drawn) | 87% (active) | 2% | -4 | 96% (active) | inactive | inactive | inactive | inactive
Cc1ccc(CON2C(N)=NC(N)=NC23CCCCC3)c2ccccc12 | 56% (active) | 57% (active) | -8 | 98% (active) | inactive | inactive | inactive | inactive
OCc1c(Cl)cc(Cl)cc1CNCCCNc1nc2ccccc2[nH]1 | 2% | -6% | -2 | 102% (active) | inactive | inactive | inactive | inactive
C/C=C/COc1ccc(-c2c(C)[nH]c(C)c(Cl)c2=O)cc1 | 97% (active) | 0% | 2 | 97% (active) | inactive | inactive | inactive | inactive
Cc1ccc(S(=O)(=O)NC2CCN(CCNC(=O)Nc3cc(C)nc4ccccc34)C2)cc1 (stereo not drawn) | 42% | -2% | -3 | 97% (active) | inactive | inactive | inactive | inactive
COc1ccc(CNCC2CCC(CNCCc3ccccc3)CC2)cc1Cl (stereo not drawn) | 29% | 23% | -2 | 100% (active) | inactive | inactive | inactive | inactive
O=C(Nc1cc(Cl)cc(Cl)c1)Nc1ccccc1C(=O)NC1CCCCC1 | 100% (active) | 12% | 4 | 101% (active) | inactive | inactive | inactive | inactive
CN1c2ccc([N+](=O)[O-])cc2C(C)(C)C12C=Cc1cc(Br)cc([N+](=O)[O-])c1O2 (stereo not drawn) | 99% (active) | -8% | 1 | 101% (active) | inactive | inactive | inactive | inactive
CCC1(c2ccccc2)N=C(N)N(CCCc2ccccc2)C1=O (stereo not drawn) | 96% (active) | 17% | 1 | 90% (active) | inactive | inactive | inactive | inactive
CC(C)NC(=O)c1cccc(-c2ccc(OCCN3CCCC3c3cc4ccccc4[nH]3)cc2)c1 (stereo not drawn) | 34% | 25% | -2 | 100% (active) | inactive | inactive | inactive | inactive
CCCCCCP(=O)(COc1ccc(CCN(CC(O)COc2cccc3[nH]c(C(N)=O)cc23)CC(O)COc2cccc3[nH]c(C(N)=O)cc23)cc1)OCCCC (stereo not drawn) | 97% (active) | -10% | 3 | 99% (active) | inactive | inactive | inactive | inactive
COc1ccc2ncc(F)c(CCN3CCC(NCc4cc(OC)c5c(c4)OCCO5)CC3)c2n1 | 53% (active) | -2% | -3 | 101% (active) | inactive | inactive | inactive | inactive
COc1ccc2[nH]cc(C3CCN(CCCCNC(=O)c4ccc(NC(=O)c5ccc(Cl)cc5)cc4)CC3)c2c1 | 16% | 17% | 3 | 98% (active) | inactive | inactive | inactive | inactive
CN1Cc2ccc(NS(=O)(=O)c3ccc(-c4ccoc4)cc3)cc2C1 | 2% | -3% | -2 | 97% (active) | inactive | inactive | inactive | inactive

SMILES | growth inhibition [1] | inhibition [2] | inhibition [3] [%] | growth inhibition [4] | outcome [5] | outcome [6] | outcome [7] | outcome [8]
O=C(NC1CCN(Cc2ccccc2)CC1)c1cccc(-c2cc3cc(Cl)c(Cl)cc3[nH]2)c1 | 86% (active) | 15% | -6 | 100% (active) | inactive | inactive | inactive | inactive
Cc1ccc(Cn2ncc(N3CCC(N)CC3)c(Cl)c2=O)cc1NC(=O)Nc1ccc(-c2ccccc2)cc1 | 25% | 29% | -5 | 90% (active) | inactive | inactive | inactive | inactive
O=[N+]([O-])c1ccc2c(c1)c1ccccc1n2Cc1ccccc1O | 84% (active) | -2% | 0 | 93% (active) | inactive | inactive | inactive | inactive
CC(C)CCNC(=O)C1Cc2c([nH]c3cc(Br)ccc23)C2(CCN(Cc3ccccc3)CC2)N1 (stereo not drawn) | 45% | 10% | -5 | 96% (active) | inactive | inactive | inactive | inactive
CC1CCN(Cc2ccc(NC(=O)c3cc4ccc5cccnc5c4[nH]3)cc2)CC1 | 93% (active) | 10% | -1 | 101% (active) | inactive | inactive | inactive | inactive
CS(=O)(=O)c1ccc(CCNCc2ccc(-c3cccc(-c4nc5ccccc5[nH]4)c3)cc2)cc1 | 99% (active) | 40% | -4 | 100% (active) | inactive | inactive | inactive | inactive
CC(=NNC(=S)NC(C)(C)C)c1ccccn1 | 100% (active) | 63% (active) | -3 | 99% (active) | inactive | inactive | inactive | inactive
CC(C)[C@H](NC(=O)c1ccc(O)c(-c2ccc(Cl)c(Cl)c2)c1)C(=O)NCCN1CCCCC1 | 98% (active) | -6% | -4 | 99% (active) | inactive | inactive | inactive | inactive
CNC(=O)c1ccc2nc(-c3ccc(-c4ccccc4)cc3)n(CC3CCN(CC4CCCC4)CC3)c2c1 | 36% | 13% | -6 | 84% (active) | inactive | inactive | inactive | inactive
CN1CCC(C(=O)Nc2cccc(-c3ccc(-c4nc5ccc(F)cc5[nH]4)cc3)c2)CC1 | 51% (active) | 12% | 3 | 100% (active) | inactive | inactive | inactive | inactive
CCCC(=O)NC(c1ccc(C)cc1)c1ccc2cccnc2c1O (stereo not drawn) | 45% | 52% (active) | -4 | 88% (active) | inactive | inactive | inactive | inactive
CCCCCCN1CCC(CNCc2cccc(Cl)c2)CC1 | 13% | 8% | 1 | 85% (active) | inactive | inactive | inactive | inactive
COC(=O)C1(NC(=O)c2ccc(-n3nc(C)c(-c4ccccc4)c3N)cc2)CCCC1 | 81% (active) | 9% | -5 | 96% (active) | inactive | inactive | inactive | inactive
NCc1cccc(-c2ccc(CNC3CCN(Cc4ccccc4)CC3)cc2)c1 | 3% | 2% | 0 | 95% (active) | inactive | inactive | inactive | inactive
O=C(/C=C/c1ccc(Cl)cc1)NCCCCCN1CCC(C(=O)Nc2ccc(Cl)c(Cl)c2)CC1 | -4% | 47% | -3 | 100% (active) | inactive | inactive | inactive | inactive
CC(CNC1CCN(CCn2c(=O)ccc3ccc(F)cc32)CC1)c1ccccc1 (stereo not drawn) | 4% | -12% | -1 | 85% (active) | inactive | inactive | inactive | inactive
CCc1cc(N2CCN(c3ccccc3F)CC2)nc(SCc2ccc(C(=O)NC3CC3)o2)n1 | 94% (active) | 9% | 1 | 90% (active) | inactive | inactive | inactive | inactive
O=C(Nc1ccccc1)c1ccc(N2CCC(COc3cccc(C(F)(F)F)c3)CC2)nc1 | 83% (active) | 11% | -3 | 96% (active) | inactive | inactive | inactive | inactive
O=C(NOCCCCOc1ccc(Cl)c(Cl)c1)c1ccccc1 | 1% | 2% | 3 | 98% (active) | inactive | inactive | inactive | inactive
Cc1ccc(Oc2c(-c3ccccc3CN3CCCC3CN(C)C)cnn(C)c2=O)cn1 (stereo not drawn) | 9% | -1% | -4 | 88% (active) | inactive | inactive | inactive | inactive
